# Assay results as given in PubChem BioAssay (Tox21).
# Records with an inconclusive call do not appear. Entries that show only a call come without a potency. Activity calls are given as the source filed them. Calls follow the shape of the dose curve; as a rule, active = well fitted activation curve with a large enough effect in the repeat runs; inconclusive = weak or mixed curves; inactive = no such curve, though single readings can be large or run the other way.
# Molecular target: Nuclear receptor subfamily 1 group I member 3 (Homo sapiens) (UniProt Q14994)
# Sequence (Q14994 whole entry, looked up): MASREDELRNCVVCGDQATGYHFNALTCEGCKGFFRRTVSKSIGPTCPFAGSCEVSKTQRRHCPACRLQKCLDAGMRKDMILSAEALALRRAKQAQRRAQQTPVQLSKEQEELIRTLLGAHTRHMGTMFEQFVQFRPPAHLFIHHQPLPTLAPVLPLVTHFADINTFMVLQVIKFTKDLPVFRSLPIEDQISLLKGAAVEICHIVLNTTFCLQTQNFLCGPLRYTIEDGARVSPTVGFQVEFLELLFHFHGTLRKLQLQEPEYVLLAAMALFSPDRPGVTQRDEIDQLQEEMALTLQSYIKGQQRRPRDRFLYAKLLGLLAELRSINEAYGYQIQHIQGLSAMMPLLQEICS
# Assay: qHTS assay to identify small molecule agonists of the constitutive androstane receptor (CAR) signaling pathway (AID 1224839); also: nearly all actives have a fitted effect of over 15% in size;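 as to activation: HepG2 cells stably carrying human CAR and a CYP2B6 luciferase reporter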
# Details: HepG2 hCAR CYP2B6-luciferase, agonist mode, 24 h; series mostly up to 92.4 µM
# Excerpt: National Center for Advancing Translational Sciences [NCATS] NIH Chemical Genomics Center [NCGC] U.S. Environmental Protection Agency [EPA] National Institutes of Environmental Health Sciences [NIEHS] National Toxicology Program [NTP] Assay overview: The constitutive androstane receptor (CAR) is a nuclear receptor which regulates multiple drug metabolizing enzymes (DMEs) and transporters. Activating CAR will generally increase the transcription and subsequent translation of CYP2B6 and CYP3A4. These two DMEs represent about 50% of the drug metabolizing potential in the body. […] Recently, there have also been studies performed indicating CARs role in energy metabolism and cancer therapy. Therefore, inducing CARs activity could have a potential effect on diabetes and cancer. Identifying environmental toxins and compounds which modulate CAR, through the use of the Tox21 10K compound collection, will be an important step in determining the toxicity and potential therapeutic effects these factors will have on the human body.
# Assay Protocol Summary: A double-stable (hCAR and CYP2B6-2.2kb) transfected cell line, derived from human hepatoma (HepG2) cells, was utilized for the duration of the quantitative high-throughput screens. The HepG2-CYP2B6-hCAR cells suspended in DMEM culture medium supplemented with 10% FBS, 5 ug/mL blasticidin, 0.5 mg/mL geneticin, 100 U/mL penicillin and 100 ug/mL streptomycin were dispensed at 2500 cells/4 uL/well in 1536-well white solid bottom plates using a Multidrop Combi. After the assay plates were incubated at 37 C/5% CO2 for 4 hrs, 23 nL of compounds at 15 concentrations (from 5-48 columns) or positive control (from 1 to 4 columns) were transferred to the assay plates using a Pintool station. One uL of PK11195, was added using a Flying Reagent Dispenser to generate a final concentration of 0.75 uM PK11195 inside each well. After a 24 hr incubation period at 37 C/5% CO2, four uL of ONE-Glo reagent was added into the assay plates using a Flying Reagent Dispenser. After a 30 min incubation period at room temperature, the luminescence intensity in the assay plates was measured using a ViewLux plate reader.
# Potency is read from the fitted curve at half-maximal effect.
Compound,Potency,activation
CCOC(=O)c1cc(=O)c2c(OCC(COc3cccc4oc(C(=O)OCC)cc(=O)c34)OC(=O)[C@@H](N)CCCCN)cccc2o1,inactive,
O=C(O)[C@@H]1CSCN1,inactive,
COc1ccc2nc(NC(=O)Nc3ccccc3)sc2c1,10.6 µM (active),
CC(C)Nc1nc(N)nc(Cl)n1,inactive,
COc1nc(C)nc(NC(=O)NS(=O)(=O)c2ccccc2OCCCl)n1,inactive,
CC(=O)O[C@H]1CC[C@@]2(C)C(=CC[C@@H]3[C@@H]2CC[C@]2(C)C(C(C)=O)=CC[C@@H]32)C1,inactive,
FC(F)(F)c1ccccc1,inactive,
Cc1ccc(C)c(N)c1,inactive,
CCc1cc(Cl)c(OC)c(C(=O)NC[C@@H]2CCCN2CC)c1O,inactive,
COc1ccccc1OCC(O)COC(N)=O (stereo not given),inactive,
O=C1Nc2ccc([N+](=O)[O-])cc2C1=O,inactive,
OCCN(CCO)CCN(CCO)CCO,inactive,
NC(=O)Cc1cccc(C(=O)c2ccccc2)c1N,inactive,
C=O,inactive,
Cc1c(-c2ccccc2)oc2c(C(=O)OCCN3CCCCC3)cccc2c1=O,inactive,
OCc1ccccc1O,inactive,
COc1cc(Cl)ccc1Cl,inactive,
NCCC(O)(P(=O)(O)O)P(=O)(O)O,inactive,
CNCCC(Oc1ccccc1OC)c1ccccc1 (stereo not given),inactive,
CC1=C(CC(=O)O)c2cc(F)ccc2/C1=C\c1ccc(S(C)(=O)=O)cc1,inactive,

Compound,Potency,activation
COC(C)CCO (stereo not given),inactive,
CCCNC(C)C(=O)Nc1c(C)csc1C(=O)OC (stereo not given),inactive,
C[C@@H]1CN(c2c(F)c(F)c3c(=O)c(C(=O)O)cn(C4CC4)c3c2F)C[C@H](C)N1,,0.519% [at 19 µM] (inactive)
CCCCNCCCC,inactive,
O=C1CCCc2ccccc21,inactive,
CCOC(=O)C(Br)c1ccccc1 (stereo not given),inactive,
CC(C)O,inactive,
CCN1CC(CCN2CCOCC2)C(c2ccccc2)(c2ccccc2)C1=O (stereo not given),inactive,
CC1(C)S[C@@H]2[C@H](NC(=O)C(C(=O)O)c3ccccc3)C(=O)N2[C@H]1C(=O)O (stereo not given in full),inactive,
O=C1CCN(c2ccccc2)N1,inactive,
CCCOc1ccc2c(c1)CC[C@@H]1[C@@H]2CC[C@]2(C)C(OC)CC[C@@H]12 (stereo not given in full),inactive,
Cc1cn([C@@H]2O[C@H](CO)[C@@H](O)[C@@H]2F)c(=O)[nH]c1=O,inactive,
O=C(CC(=O)C(F)(F)F)c1ccccc1,55.3 µM (active),
CC(C)C(=O)OC/C=C/c1ccccc1,inactive,
CCOC(=O)C1CC(=O)C(=C(O)C2CC2)C(=O)C1 (stereo not given),inactive,
CC(C)=CCCC(C)CCOC=O (stereo not given),inactive,
CC(C)CC(=O)OCc1ccccc1,inactive,
CCCC(CCC)(C(=O)OCC)C(=O)OCC,inactive,
Cc1cc2nc(N)sc2cc1C,2.19 µM (active),
CCCCCCCCOC(=O)CCCCCCCCC(=O)OCCCCCCCC,inactive,
